Source: PubChem
Pf growth 48h = inhibits P. falciparum growth in the first generation, 48 h | P. falciparum luciferase growth in erythrocytes, 48 h | Potency, µM (titrated, usually from 28.7 µM), hits mostly inhibitors | 310,000 compounds, 5.9% hits
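Luciferase-expressing parasites in RBCs, 2% Hct / 0.1% parasitemia final; RPMI 1640 + 0.5% Albumax; 37 C, 5% CO2, one generation; luminescence read-out, lower signal = inhibition.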
Pf growth 96h = P. falciparum growth inhibition at 96 hours | P. falciparum luciferase reporter growth, 96 h | Potency, µM (doses to about 28.7 µM), actives largely listed as inhibitors | 320,000 compounds, 6.9% hits
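Two parasite generations (96 h, 37 C, 5% CO2) of compound exposure in infected erythrocytes (0.05% parasitemia, 2% hematocrit). Luciferase-reporter P. falciparum; decreased luminescence indicates inhibited growth, aimed at apicoplast-acting delayed death.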
CHX counter = affects cycloheximide protein synthesis inhibition readout, counter-screen; cell reporter, cycloheximide protein synthesis inhibition counterscreen; max response, %; 300,000 compounds, 12% hits; in the data active means max response mostly above about 13%, no sharp cut-off; inactive means mostly below about 14%; further: read at 38.3 µM for the half of the compounds with a filed dose
LmPK inhibitor = LmPK (Leishmania mexicana) enzyme inhibition | Q27686 | purified LmPK, Kinase-Glo ATP luminescence, 1 h | Potency, µM (series often up to 57.5 µM), actives largely listed as inhibitors | 290,000 compounds, 0.37% hits
Target sequence (Q27686 whole entry, looked up): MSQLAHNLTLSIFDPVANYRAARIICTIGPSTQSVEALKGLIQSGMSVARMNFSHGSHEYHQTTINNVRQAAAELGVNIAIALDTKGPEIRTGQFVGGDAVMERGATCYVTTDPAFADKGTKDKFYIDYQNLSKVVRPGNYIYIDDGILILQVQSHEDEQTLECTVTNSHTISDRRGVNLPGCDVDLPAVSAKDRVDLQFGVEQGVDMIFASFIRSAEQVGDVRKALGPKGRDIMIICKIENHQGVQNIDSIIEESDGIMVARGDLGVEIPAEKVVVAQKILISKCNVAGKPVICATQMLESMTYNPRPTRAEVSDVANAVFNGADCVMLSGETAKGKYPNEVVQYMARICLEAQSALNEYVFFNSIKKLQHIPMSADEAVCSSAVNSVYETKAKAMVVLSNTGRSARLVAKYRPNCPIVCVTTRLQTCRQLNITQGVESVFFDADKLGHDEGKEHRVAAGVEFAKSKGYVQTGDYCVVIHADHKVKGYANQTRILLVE
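In 50 mM imidazole pH 7.2 with 7 mM MgCl2, LmPK (0.1 nM) turned over PEP (0.5 mM) and ADP (0.1 mM) for 1 h at room temperature. Luciferase read-out of ATP.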
Shiga toxin inh = inhibitors of Shiga toxin in Vero cells; Vero cells, Shiga toxin protein synthesis inhibition reporter; inhibition, % at 38.7 µM; 290,000 compounds, 9.2% hits; in the data active means inhibition mostly above about 28%, no sharp cut-off; inactive means mostly below about 43%
Numbers stand for hits; n = inactive; u = inconclusive; x = not tested or not shown; [ ] = remark or other dose. Hits are enriched below; roughly 22% of the tested compounds scored in any of these assays. Unless noted, the call rests on the fitted dose curve; in most records, active means well fitted inhibition curve with a large enough effect; inconclusive means small, poorly fitted or top-dose-only effect, or another doubt; inactive means no such curve, though single readings can be large or run the other way.

SMILES | Pf growth 48h | Pf growth 96h | CHX counter | LmPK inhibitor | Shiga toxin inh
O=C(c1cccc(C(F)(F)F)c1)C1CCCN(Cc2ncc[nH]2)C1 (configuration not stated) | n | u | n | n | n
COC(=O)c1ccsc1NC(=O)CCS(=O)(=O)c1ccc(Cl)cc1 | n | n | x | x | x
CCOC(=O)N1CCC(N2CCCC(C(=O)c3ccccc3OC)C2)CC1 (configuration not stated) | n | u | n | n | n
C/C(=N\NC(=O)COc1ccccc1)c1cccs1 | n | n | 53.6 | n | 70.1
CO/N=C(/C(=O)N[C@@H]1C(=O)N2C(C(=O)O)=C(CSc3nc(C)c(CC(=O)O)s3)CS[C@H]12)c1csc(N)n1 | n | n | x | x | x
CCn1c(SCc2ccc(C(=O)Nc3nccs3)cc2)nnc1-c1ccc(N)cc1 | 10µM | x | 20 | n | n
O=C(c1ccc(NS(=O)(=O)c2cccc(C(F)(F)F)c2)cc1)N1CCCC1 | n | 10µM | n | n | n
CCOC(=O)C1CCN(C(=O)c2cc3c(ccc4ccccc43)o2)CC1 | n | n | 59 | n | 121
COc1ccc(F)cc1Cn1nc(C(=O)O)c2ccccc2c1=O | n | n | n | n | n
COc1ccc(-c2csc(NC(=S)NC(=O)/C=C/c3ccc(C(C)C)cc3)n2)cc1OC | u | u | 23 | n | n
Cc1onc(-c2ccccc2Cl)c1C(=O)Nc1ccc(-c2nnc3n2CCCCC3)cc1 | 9.3µM | x | n | n | n
COc1ccc(C)cc1S(=O)(=O)Nc1ccc2c(c1)OCO2 | n | n | n | n | n
COc1ccccc1OCCn1c(=O)n(C)c2ccccc21 | n | n | 20.8 | n | 27.6
CCn1c(SCc2ccc(C(=O)Nc3nccs3)cc2)nnc1-c1ccc(NC(C)=O)cc1 | u | 13µM | n | n | n
CCc1nc2sccc2c(=O)[nH]1 | n | n[1.15 µM] | n | n | n
COc1ccccc1Nc1ccc(C(=O)NC2CCCCC2)cn1 | n | u | 19 | n | 31
CCCN(CCC)CCCNC(=S)Nc1ccc2nc(N3CCCC3)cc(C)c2c1 | 1.5µM | u | n | n | n
Cn1c(Br)nc2c1c(=O)n(Cc1ccccc1)c(=O)n2C | n | n | n | n | n
Cc1cc(C)n(C(=O)c2sc3cc(F)ccc3c2Cl)n1 | n | n | n | n | n
CCOC(=O)c1sc(NC(=O)c2cccc(S(=O)(=O)N3CCN(C)CC3)c2)cc1C | 2.3µM | n | n | n | n
CC1CCCCN1S(=O)(=O)c1ccc(-n2cnnn2)cc1 (configuration not stated) | n | n | n | n | n
CC(=O)Nc1ccc(S(=O)(=O)N2CCC(c3nnc(-c4ccc(C)cc4)o3)CC2)cc1 | u | u | n | n | n
COc1ccc(C(=O)NCCC2=CCCCC2)cc1OC1CCN(C(C)C)CC1 | u | n | 42 | n | 42
COc1ccc(C(=O)Nc2cnc3sc(C)nn3c2=O)cc1 | n | u | 24 | n | 46
O=C(CS(=O)(=O)c1ccc(F)cc1)Nc1nnc(-c2ccccc2Cl)o1 | n | n | x | x | x
SMILES | Pf growth 48h | Pf growth 96h | CHX counter | LmPK inhibitor | Shiga toxin inh
COc1ccccc1N1CCN(C2CCCN(C(=O)CN3CCCC3=O)C2)CC1 (configuration not stated) | n | u | n | n | n
CCC(Sc1nnc(-c2ccc(C)c(Cl)c2)n1CC)C(=O)Nc1nccs1 (configuration not stated) | u | n | n | n | n
CN(C)CC[C@@](O)(c1ccccc1)c1ccccc1Cl | u | 10.7µM | x | x | x
CCN(CC)S(=O)(=O)c1ccc2[nH]cc(C(=O)NCCC3=CCCCC3)c(=O)c2c1 | 8.28µM | n | n | n | n
CCCC[N+]12CCC(CC1)C(C(O)(c1ccccc1)c1ccccc1)C2 (configuration not stated) | u | 10µM | n | n | n
CC(C)=CCCC(C)CN1CCC(N2CCC(C(=O)NC(C)C)CC2)CC1 (configuration not stated) | 5.22µM | u | n | n | n
COc1ccc(C(=O)Nc2cc(-c3nn4c(C)nnc4s3)ccc2C)cc1 | x | u | n | n | n
Cc1noc(NS(=O)(=O)c2ccc(NC(=O)NC(C)(C(F)(F)F)C(F)(F)F)cc2)c1C | n[0.00184 µM] | n | n | n | n
COc1ccccc1CNC(=O)COC(=O)c1cccc(-n2cnnn2)c1 | n | n | x | x | x
CC(C)CC(=O)N1CCN(c2ccc(NC(=O)c3ccco3)cc2)CC1 | u | 9.3µM | n | n | n
COc1ccc(OC)c2[nH]c(=O)c(CCNC(=O)c3cc4ccccc4o3)cc12 | 8.3µM | 5.2µM | n | n | n
CCN(CC)C(=O)COc1ccc2oc(-c3ccco3)cc(=O)c2c1 | u | u | 19.2 | n | n
S=C(Nc1ccccc1)Nc1nc2ccccc2n1CCOc1ccc(Br)cc1 | 3.29µM | n | 34.2 | n | 43.7
CCSc1nnc(NC(=O)c2cc(C)on2)s1 | u | n | n | n | n
Cc1cccc(Nc2nc(-c3ccc(F)cc3)cs2)n1 | n | 12µM | 46 | n | 105
COc1ccc(N(C)C(=O)c2cn(C)c(=O)c3cc(OC)c(OC)cc23)cc1 | n | u | n | n | n
NNC(=O)c1ccc(O)cc1O | n | n | 29.6 | n | 75.9
CC(=O)c1cccc(N(C(=O)c2ccccn2)C(C(=O)NC2CCCCC2)c2ccccc2)c1 (configuration not stated) | n | 10.4µM | n | n | n
Cc1ccc(CNC(=O)c2ccc(Cl)c(S(N)(=O)=O)c2)n1C | n | n | n | n | n
Cc1ccc(NS(=O)(=O)c2ccc(C(=O)N3CC(C)OC(C)C3)cc2)cc1 (configuration not stated) | u | 13µM | n | n | n
Cc1ccc(N(CC(=O)NC(C)C)C(=O)CCC(=O)Nc2nccs2)cc1 | n | n | n | n | n
O=C(N/N=C/c1cn(-c2cccs2)nc1-c1ccccc1)c1ccccc1Cl | n | n | 21 | n | 102
COc1ccc(C2=NN(C(=O)CSc3nc(=O)n4cc(C)ccc4n3)C(c3ccc(C)cc3)C2)cc1 (configuration not stated) | u | 8.3µM | x | x | x
CC(=O)Oc1ccc(-c2csc(Nc3cccnc3)n2)cc1 | n | u | n | n | n
CCOc1ccsc1C(=O)O | n | n | n | n | n
SMILES | Pf growth 48h | Pf growth 96h | CHX counter | LmPK inhibitor | Shiga toxin inh
CC(NC(=O)C(=O)NN=C1CCCCCCCCCCC1)c1ccccc1 (configuration not stated) | n | n | n | n | n
CCCCN(Cc1ccccc1)c1ncnc2nc[nH]c12 | n | n | 36.0 | n | 31.5
CC(=O)c1cccc(NC(=O)COc2ccccc2)c1 | n | n | 18.2 | n | n
Cc1ccc(CN(C)C(=O)CSc2nnc3n2CCCCC3)c(C)c1 | u | 7.38µM | x | x | x
O=C(NC(NC(=S)Nc1ccc(Cl)cc1Cl)C(Cl)(Cl)Cl)c1cccc([N+](=O)[O-])c1 (configuration not stated) | 1.65µM | u | n | n | n
Cc1ccc(NC2CCCN(C(=O)CCc3ccncc3)C2)cc1C (configuration not stated) | n | n | n | n | n
COc1ccc2[nH]c(=O)c(CN(C(=O)C3CCCO3)c3cccc(C)c3)cc2c1 (configuration not stated) | n | 8.28µM | n | n | n
